Read-outs that look alike come from different tables or passages of the source.
Legend:
Set-up in all cases: species or system human, MV4-11 + K-562 + COLO205 + SK-N-BE2 + OVCAR-8
ACVR1B = conditions: read-out: apparent Kd, n = 1
CSNK1D = conditions: read-out: apparent Kd, n = 1
CSNK1E = conditions: read-out: apparent Kd, n = 1
MAPK14 = conditions: read-out: apparent Kd, compound concentrations: 100 nM and 1000 nM (sheet 'Samples'), n = 1
CSNK1A1 = conditions: read-out: apparent Kd; compound concentrations:100 nM and 1000 nM (sheet 'Samples'); n = 1
MAP2K4 = conditions: read-out: apparent Kd; compound concentrations:100 nM and 1000 nM (sheet 'Samples'); n = 1
ACVR2B = conditions: read-out: apparent Kd; compound concentrations: 100 nM and 1000 nM (sheet 'Samples'), CATDS: 8.2353092384730597E-2; n = 1
ADCK3 = conditions: read-out: apparent Kd; compound concentrations: 100 nM and 1000 nM (sheet 'Samples'), CATDS: 4.7719442951788302E-2; n = 1
BCR = conditions: read-out: apparent Kd; compound concentrations: 100 nM and 1000 nM (sheet 'Samples'), CATDS: 9.2768545935790703E-2; n = 1
CSNK1G1 = conditions: read-out: apparent Kd; compound concentrations: 100 nM and 1000 nM (sheet 'Samples'), CATDS: 3.1181891791675201E-2; n = 1
DCTPP1 = conditions: read-out: apparent Kd; compound concentrations: 100 nM and 1000 nM (sheet 'Samples'), CATDS: 3.3773682420650999E-2; n = 1
DDR1 = conditions: read-out: apparent Kd, compound concentrations: 100 nM and 1000 nM (sheet 'Samples'), n = 1
FLT4 = conditions: read-out: apparent Kd; compound concentrations: 100 nM and 1000 nM (sheet 'Samples'), CATDS: 0.117719858007404; n = 1
GAK = conditions: read-out: apparent Kd; compound concentrations: 100 nM and 1000 nM (sheet 'Samples'), CATDS: 0.134261211287381; n = 1
MAPKAPK2 = conditions: read-out: apparent Kd; compound concentrations: 100 nM and 1000 nM (sheet 'Samples'), CATDS: 3.6359622105698597E-2; n = 1
PDGFRB = conditions: read-out: apparent Kd; compound concentrations: 100 nM and 1000 nM (sheet 'Samples'), CATDS: 3.2777041424413303E-2; n = 1
PIK3CD = conditions: read-out: apparent Kd, n = 1
PIM2 = conditions: read-out: apparent Kd; compound concentrations: 100 nM and 1000 nM (sheet 'Samples'), CATDS: 3.2827495568097498E-2; n = 1
PRKAG1 = conditions: read-out: apparent Kd; compound concentrations: 100 nM and 1000 nM (sheet 'Samples'), CATDS: 0.117727250561146; n = 1
RET = conditions: read-out: apparent Kd; compound concentrations: 100 nM and 1000 nM (sheet 'Samples'), CATDS: 0.121628255608471; n = 1
RIPK2 = conditions: read-out: apparent Kd; compound concentrations: 100 nM and 1000 nM (sheet 'Samples'), CATDS: 9.1819090008616905E-2; n = 1
RIPK3 = conditions: read-out: apparent Kd; compound concentrations: 100 nM and 1000 nM (sheet 'Samples'), CATDS: 3.5551158882109302E-2; n = 1
SLK = conditions: read-out: apparent Kd; compound concentrations: 100 nM and 1000 nM (sheet 'Samples'), CATDS: 3.3864807637991101E-2; n = 1
STK10 = conditions: read-out: apparent Kd; compound concentrations: 100 nM and 1000 nM (sheet 'Samples'), CATDS: 3.2932221087981599E-2; n = 1
TGFBR1 = conditions: read-out: apparent Kd; compound concentrations: 100 nM and 1000 nM (sheet 'Samples'), CATDS: 3.3353996137348303E-2; n = 1
ADCK1 = conditions: read-out: apparent Kd; compound concentrations:100 nM and 1000 nM (sheet 'Samples'); n = 1
PIK3CA = conditions: read-out: apparent Kd; compound concentrations:100 nM and 1000 nM (sheet 'Samples'); n = 1
PKN1 = conditions: read-out: apparent Kd; compound concentrations:100 nM and 1000 nM (sheet 'Samples'); n = 1
PKN2 = conditions: read-out: apparent Kd; compound concentrations:100 nM and 1000 nM (sheet 'Samples'); n = 1
RAB5C = conditions: read-out: apparent Kd; compound concentrations:100 nM and 1000 nM (sheet 'Samples'); n = 1
TTN = conditions: read-out: apparent Kd; compound concentrations:100 nM and 1000 nM (sheet 'Samples'); n = 1
CAMK4 = conditions: read-out: apparent Kd; compound concentrations: 100 nM and 1000 nM (sheet 'Samples'), CATDS: 0.20736458349595299; n = 1
COX5A = conditions: read-out: apparent Kd; compound concentrations: 100 nM and 1000 nM (sheet 'Samples'), CATDS: 0.27607589651393999; n = 1
[1] = compound concentrations:100 nM and 1000 nM (sheet 'Samples')

CN(C)CCCNc1nccc(-c2c(-c3ccc(F)cc3)nn3cc(C(F)(F)F)ccc23)n1.CS(=O)(=O)O [GW618013A]
potency estimated from few doses (ACVR1B; compound concentrations: 100 nM and 1000 nM (sheet 'Samples'), CATDS: 0.30191803443786602): 849 nM | potency estimated from few doses (CSNK1D; compound concentrations: 100 nM and 1000 nM (sheet 'Samples'), CATDS: 0.30648491159914698): 827 nM | potency estimated from few doses (CSNK1E; compound concentrations: 100 nM and 1000 nM (sheet 'Samples'), CATDS: 0.19201098088976601): 2340 nM | potency estimated from few doses (MAPK14; CATDS: 0.23713518302070899): 1370 nM

Cl.c1ccc(-c2nc3n(c2-c2ccc4c(c2)OCO4)CCC3)nc1 [SB-400868-A]
potency estimated from few doses (ACVR1B; [1]): 87 nM | potency estimated from few doses (CSNK1A1): 369 nM | potency estimated from few doses (CSNK1D; [1]): 150 nM | potency estimated from few doses (CSNK1E; [1]): 262 nM | potency estimated from few doses (MAP2K4): 1900 nM

Cl.c1ccc(-c2ccc3c(Nc4ccc5[nH]ccc5c4)ccnc3c2)nc1 [GW440138A]
potency estimated from few doses (ACVR1B; compound concentrations: 100 nM and 1000 nM (sheet 'Samples'), CATDS: 4.6786491220556801E-2): 481 nM | potency estimated from few doses (ACVR2B): 119 nM | potency estimated from few doses (ADCK3): 453 nM | potency estimated from few doses (BCR): 94.2 nM | potency estimated from few doses (CSNK1G1): 2210 nM | potency estimated from few doses (DCTPP1): 1520 nM | potency estimated from few doses (DDR1; CATDS: 4.4560789756538197E-2): 558 nM | potency estimated from few doses (FLT4): 62.1 nM | potency estimated from few doses (GAK): 50.4 nM | potency estimated from few doses (MAPK14; CATDS: 3.4656065329692502E-2): 1360 nM | potency estimated from few doses (MAPKAPK2): 1130 nM | potency estimated from few doses (PDGFRB): 1740 nM | potency estimated from few doses (PIK3CD; compound concentrations: 100 nM and 1000 nM (sheet 'Samples'), CATDS: 7.8466162037350698E-2): 131 nM | potency estimated from few doses (PIM2): 1730 nM | potency estimated from few doses (PRKAG1): 62.1 nM | potency estimated from few doses (RET): 58.9 nM | potency estimated from few doses (RIPK2): 96 nM | potency estimated from few doses (RIPK3): 1230 nM | potency estimated from few doses (SLK): 1500 nM | potency estimated from few doses (STK10): 1700 nM | potency estimated from few doses (TGFBR1): 1610 nM

Cl.Cl.c1ccc(-c2cc3ccncc3cc2OC2CCNCC2)cc1.c1ccc(-c2cc3ccncc3cc2OC2CCNCC2)cc1 [GSK1122999D]
potency estimated from few doses (ACVR1B; [1]): 1160 nM | potency estimated from few doses (ADCK1): 1280 nM | potency estimated from few doses (PIK3CA): 287 nM | potency estimated from few doses (PIK3CD; [1]): 179 nM | potency estimated from few doses (PKN1): 2030 nM | potency estimated from few doses (PKN2): 2040 nM | potency estimated from few doses (RAB5C): 1190 nM | potency estimated from few doses (TTN): 886 nM

COc1ccc2cc(-c3c(-c4ccncc4)nc(-c4ccc(S(C)=O)cc4)n3C)ccc2c1 (stereo not drawn) [SB-437013]
potency estimated from few doses (ACVR1B; compound concentrations: 100 nM and 1000 nM (sheet 'Samples'), CATDS: 0.34398750715430798): 810 nM | potency estimated from few doses (CAMK4): 2240 nM | potency estimated from few doses (COX5A): 1190 nM | potency estimated from few doses (DDR1; CATDS: 0.21513236479032799): 2040 nM

Reference: publication PMC11062922 (Nature Chemical Biology, 2023)
